From PubChem BioAssay (NCI)
The panel holds about 83,000 compounds, 20% with a hit somewhere; the sample as a whole holds those more often.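 Negative percent growth values reflect cell death: -40 means 40% of the cells present at the start died, and -100 means all died.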 Activity calls are given as the source filed them. The calls were made as follows: active = growth percent below 10; inactive = the rest.

Legend:
Test in all cases: NCI-60 one-dose screen, 48 h (100 = growth as untreated, 0 = no growth, -100 = all killed)
Details in all cases: 10 µM unless noted
T-47D breast = test system: T-47D breast
BT-549 breast = test system: BT-549 breast
MDA-MB-435 melanoma = test system: MDA-MB-435 melanoma
SW-620 colon = test system: SW-620 colon
MCF7 breast = test system: MCF7 breast
HCT-116 colon = test system: HCT-116 colon
HCC-2998 colon = test system: HCC-2998 colon
KM12 colon = test system: KM12 colon

Measured: growth

CC(=O)c1cc2c(N)c(C(=O)Nc3cccc(F)c3C)sc2nc1C
inactive: T-47D breast 80.6% | BT-549 breast 80.9% | SW-620 colon 85.9% | MCF7 breast 78.9% | HCT-116 colon 92.3% | HCC-2998 colon 85% | KM12 colon 87.1%
active: MDA-MB-435 melanoma 4.9%

CCCCCCN(CCCCCC)CCC(O)c1ccc2ccccc2c1 (stereo not drawn)
inactive: T-47D breast 34.4% | BT-549 breast 74.7% | MDA-MB-435 melanoma 68.3% | SW-620 colon 48.2% | MCF7 breast 26.6% | HCT-116 colon 24.3% | HCC-2998 colon 44.6% | KM12 colon 56.2%

CC(=O)NCC1c2c(n(C)c3c(Cl)c(Cl)ccc23)C(=O)NC1(C)C (stereo not drawn)
inactive: T-47D breast 98.5% | BT-549 breast 102% | MDA-MB-435 melanoma 96.4% | SW-620 colon 113% | MCF7 breast 92.1% | HCT-116 colon 94.8% | HCC-2998 colon 93% | KM12 colon 118%

CN1CCN=C1c1ccc(NC(=O)c2ccc(C(=O)Nc3ccc(C4=NCCN4C)cc3)cc2)cc1
inactive: T-47D breast 86.7% | BT-549 breast 97.5% | MDA-MB-435 melanoma 108% | SW-620 colon 102% | MCF7 breast 76.5% | HCT-116 colon 91.1% | HCC-2998 colon 112% | KM12 colon 98.7%

COC(=O)c1cccc(NC(=O)c2ccc(-c3cccc(N)c3)o2)c1
inactive: T-47D breast 88.1% | BT-549 breast 93.5% | MDA-MB-435 melanoma 98.8% | SW-620 colon 104% | MCF7 breast 92.4% | HCT-116 colon 108% | HCC-2998 colon 101% | KM12 colon 98%

COc1ccc(-c2nc3ccc(-c4nc5ccc(N6CCN(C)CC6)cc5[nH]4)cc3[nH]2)cc1OC
inactive: T-47D breast 28.3% | BT-549 breast 63% | MDA-MB-435 melanoma 41.9% | SW-620 colon 49.2% | MCF7 breast 21.1% | HCT-116 colon 23.5% | HCC-2998 colon 77.7% | KM12 colon 97.8%

NS(=O)(=O)c1ccc(CN=C2NC(=O)S/C2=C\c2ccc(Br)cc2)cc1
inactive: T-47D breast 99.2% | BT-549 breast 103% | MDA-MB-435 melanoma 101% | SW-620 colon 97.9% | MCF7 breast 93.5% | HCT-116 colon 94.7% | HCC-2998 colon 107% | KM12 colon 109%

O=[N+]([O-])c1ccc2c(c1)Cc1cc(F)ccc1-2
inactive: T-47D breast 94.4% | BT-549 breast 105% | MDA-MB-435 melanoma 96.9% | SW-620 colon 96.3% | MCF7 breast 84.4% | HCT-116 colon 102% | HCC-2998 colon 102% | KM12 colon 109%

COc1ccc(C2Nc3c(c(C(C)(C)C)nn3-c3ccccc3)C(=O)CS2)cc1 (stereo not drawn)
inactive: T-47D breast 96.5% | BT-549 breast 122% | MDA-MB-435 melanoma 106% | SW-620 colon 107% | MCF7 breast 92.9% | HCT-116 colon 97.7% | HCC-2998 colon 102% | KM12 colon 98.2%

O=C1/C(=C/c2cn(-c3ccccc3)nc2-c2ccccc2)SC(=S)N1CCc1ccccc1
inactive: T-47D breast 96.5% | BT-549 breast 109% | MDA-MB-435 melanoma 97.6% | SW-620 colon 100% | MCF7 breast 95.3% | HCT-116 colon 102% | HCC-2998 colon 107% | KM12 colon 100%

CCc1c(Nc2ccccc2C)nc(N)[nH]c1=O
inactive: T-47D breast 114% | BT-549 breast 102% | MDA-MB-435 melanoma 106% | SW-620 colon 106% | MCF7 breast 97% | HCT-116 colon 98.4% | HCC-2998 colon 101% | KM12 colon 104%

C#CCOc1ccc2ncnc(N3CCC(NC(=O)CCl)CC3)c2c1
inactive: T-47D breast 71% [8.25 µM] | BT-549 breast 64.2% [8.25 µM] | MDA-MB-435 melanoma 68.1% [8.25 µM] | SW-620 colon 55.8% [8.25 µM] | MCF7 breast 51.9% [8.25 µM] | HCT-116 colon 56.5% [8.25 µM] | HCC-2998 colon 107% [8.25 µM] | KM12 colon 96.5% [8.25 µM]

COc1cccc(-c2nn(C(C)(C)C)cc2-c2ccnc(NCCCNS(=O)(=O)c3cccc4ccccc34)c2)c1
inactive: T-47D breast 102% | BT-549 breast 108% | MDA-MB-435 melanoma 102% | SW-620 colon 106% | MCF7 breast 98.6% | HCT-116 colon 98.7% | HCC-2998 colon 114% | KM12 colon 99.5%

COc1ccc(-n2nc(C)c3c(Nc4ccc(NC(=O)Nc5c(Cl)cccc5Cl)cc4)ncnc32)cc1
inactive: T-47D breast 40% | BT-549 breast 57.9% | MDA-MB-435 melanoma 49.1% | SW-620 colon 48.6% | MCF7 breast 58.5% | HCT-116 colon 25% | HCC-2998 colon 51% | KM12 colon 18%

C=CC(=O)Nc1cccc(Nc2nc(SC)nc(-c3cccc([N+](=O)[O-])c3)c2C#N)c1
inactive: T-47D breast 42.7% | BT-549 breast 58.4% | MDA-MB-435 melanoma 53% | SW-620 colon 31.6% | MCF7 breast 28.5% | HCT-116 colon 19.8% | HCC-2998 colon 48.2% | KM12 colon 90.5%

COc1cc(-c2nn(-c3ccc(C(=O)O)cc3)cc2C(=O)O)ccc1O
inactive: T-47D breast 93.2% | BT-549 breast 70.3% | SW-620 colon 32.1% | MCF7 breast 35.3% | HCT-116 colon 86.6% | HCC-2998 colon 91.3% | KM12 colon 42.5%
active: MDA-MB-435 melanoma -5.36%

CCOC(=O)C(C)(C#N)C1C=CCCC1 (stereo not drawn)
inactive: T-47D breast 84.5% | BT-549 breast 111% | MDA-MB-435 melanoma 100% | SW-620 colon 91.2% | MCF7 breast 92.7% | HCT-116 colon 93.2% | HCC-2998 colon 43.5% | KM12 colon 90.5%

Cn1c(=O)[nH]c(=O)c2nc(CCC(=O)NCCC(=O)O)c(=O)[nH]c21
inactive: T-47D breast 98.8% | BT-549 breast 105% | MDA-MB-435 melanoma 101% | SW-620 colon 101% | MCF7 breast 103% | HCT-116 colon 109% | HCC-2998 colon 98.3% | KM12 colon 102%

CCCCCC(=O)Oc1ccc(/C(=C(\C)c2ccc(OC)cc2)c2ccc(OCCN3CCCCC3)cc2)cc1
inactive: T-47D breast 34.8% | BT-549 breast 72.6% | MDA-MB-435 melanoma 62.6% | SW-620 colon 65.1% | MCF7 breast 24.8% | HCT-116 colon 53.2% | HCC-2998 colon 66.7% | KM12 colon 52.8%

N#C/C(=C\c1ccc(-c2ccc(Cl)c(Cl)c2)o1)c1nc(-c2ccco2)cs1
active: T-47D breast -21.3% | HCC-2998 colon 0.932%
inactive: BT-549 breast 109% | MDA-MB-435 melanoma 103% | SW-620 colon 103% | MCF7 breast 12.5% | HCT-116 colon 97.9% | KM12 colon 50.6%

Nc1ccn(-c2ccc(Br)cc2)c(=O)n1
inactive: T-47D breast 202% | BT-549 breast 105% | MDA-MB-435 melanoma 96.6% | SW-620 colon 98.8% | MCF7 breast 108% | HCT-116 colon 102% | HCC-2998 colon 29.7% | KM12 colon 121%

CCNC(=O)Oc1ccc(/C(=C(\C)c2ccc(Cl)cc2)c2ccc(OCCN3CCCCC3)cc2)cc1
inactive: T-47D breast 27.8% | BT-549 breast 72.8% | MDA-MB-435 melanoma 43.4% | MCF7 breast 21.7% | HCT-116 colon 37.4% | HCC-2998 colon 75.1% | KM12 colon 37.3%
active: SW-620 colon 9.64%

Cc1cc(N2CCCC2)nc(NC2CCCC(Nc3ccnc4cc(Cl)ccc34)C2)n1 (stereo not drawn)
active: T-47D breast -35.1% | BT-549 breast -57.9% | MDA-MB-435 melanoma -92.6% | SW-620 colon -58.3% | MCF7 breast -13.2% | HCT-116 colon -87.1% | HCC-2998 colon -40.4% | KM12 colon -62.4%

O=S(=O)(Nc1ccc(I)cc1F)c1ccc(-c2cnc(C3CC3)o2)cc1
inactive: T-47D breast 52% | BT-549 breast 45.7% | SW-620 colon 27.2% | MCF7 breast 27.9% | HCT-116 colon 40.8% | HCC-2998 colon 76.9% | KM12 colon 52.9%
active: MDA-MB-435 melanoma 2.11%

c1ccc(CCNc2ncnc3[nH]ncc23)cc1
inactive: T-47D breast 79.3% | BT-549 breast 97.7% | MDA-MB-435 melanoma 112% | SW-620 colon 113% | MCF7 breast 130% | HCT-116 colon 98.3% | HCC-2998 colon 115% | KM12 colon 109%

OCC(O)c1nc2ccc3[nH]ncc3c2c2c1CCCC2 (stereo not drawn)
active: BT-549 breast -24.6% | SW-620 colon 3.04% | MCF7 breast 8.02% | HCT-116 colon 1.98% | KM12 colon 4.4%
inactive: T-47D breast 14% | MDA-MB-435 melanoma 17.4% | HCC-2998 colon 29.5%

CCN(CC)S(=O)(=O)c1ccc(OC)c(NC(=O)c2[nH]c(C)c3c2CCCCC3=O)c1
inactive: T-47D breast 16.6% | BT-549 breast 59.8% | MDA-MB-435 melanoma 31.3% | SW-620 colon 67% | MCF7 breast 19% | HCT-116 colon 33.7% | HCC-2998 colon 42.3% | KM12 colon 47.9%

COc1cc2c(cc1-c1c(C)noc1C)ncc1nc(C3CCCCC3)n([C@H](C)COC(F)F)c12
inactive: T-47D breast 32.8% | BT-549 breast 58.7% | MDA-MB-435 melanoma 34.1% | SW-620 colon 58.7% | MCF7 breast 18.3% | HCT-116 colon 28.4% | HCC-2998 colon 43.7% | KM12 colon 46.3%

COc1ccc(SC2c3cc(OC)c(OC)cc3Oc3nc(N)c(C#N)c(N)c32)cc1 (stereo not drawn)
active: T-47D breast -41.9% | BT-549 breast -79.1% | MDA-MB-435 melanoma -84.4% | SW-620 colon -64.5% | MCF7 breast -58.9% | HCT-116 colon -88.6% | HCC-2998 colon -84.3% | KM12 colon -79%

N#Cc1c(-c2ccc(Cl)cc2)nc(N=Nc2c(O)[nH]c3ccc(Cl)cc23)nc1N1CCOCC1
inactive: T-47D breast 99.8% | BT-549 breast 92.1% | MDA-MB-435 melanoma 97.5% | SW-620 colon 91.8% | MCF7 breast 97.9% | HCT-116 colon 93.2% | HCC-2998 colon 96.3% | KM12 colon 101%

COc1cc(/C=C/c2cc(/C=C/c3ccc(O)c(OC)c3)n(-c3c(C)cccc3C)c(=O)n2)ccc1O
inactive: HCC-2998 colon 24.1% | KM12 colon 11.6%
active: T-47D breast -4.26% | BT-549 breast -18.1% | MDA-MB-435 melanoma 2.28% | SW-620 colon 7.79% | MCF7 breast 1.69% | HCT-116 colon 8.26%
